hcDAF-12 act: H. contortus DAF-12 nuclear receptor activators, primary screen, cell-based, luminescence, HEK293, lit1-tk-luc reporter. HEK293 hcDAF-12 lit1-tk-luc reporter; 0% DMSO, 100% Δ7-dafachronic acid. 1.4% of 370,000 active. AID 652067, 2013. activation, % at 6.8 µM;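 active means activation above the mean of all tested compounds plus 3 SD, cut at about 5.5% in these data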;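 further: 100% = response to 3 µM Δ7-dafachronic acid high control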
hgDAF-12 ag: H. glycines DAF-12 receptor agonists, primary screen, cell-based, luminescence, HEK293, GAL4 fusion, UAS-luciferase | Nuclear hormone receptor DAF-12 (Heterodera glycines), GAL4 fusion | HEK293 GAL4-hgDAF12 UAS-luciferase reporter, agonist luminescence; normalized to butyrate control | activation, % at 6.8 µM | 1.8% of 370,000 active | AID 687014, 2013;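 active means activation above a cutoff set at the mean of all screened compounds plus 3 SD, cut at about 10% in these data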;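 further: 0% = DMSO wells and 100% = sodium butyrate wells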
DAX1 inh-1: DAX1 (NR0B1) inhibitors, primary screen, cell-based, HEK293, Gal4-DAX1, luciferase luminescence; Nuclear receptor subfamily 0 group B member 1 (Homo sapiens), P51843; HEK293 Gal4-DAX1 luciferase reporter; inhibition, % at 6.75 µM; 0.99% of 340,000 active; AID 504766, 2011;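 active means inhibition above the mean over all tested compounds plus 3 SD, cut at about 4.2% in these data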;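 further: 0% = DAX1-transfected cells with DMSO and 100% = empty-vector control cells with DMSO; inhibition shows as a rise in luminescence from relieved DAX1 repression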
Target sequence (P51843 207-470 limits assumed): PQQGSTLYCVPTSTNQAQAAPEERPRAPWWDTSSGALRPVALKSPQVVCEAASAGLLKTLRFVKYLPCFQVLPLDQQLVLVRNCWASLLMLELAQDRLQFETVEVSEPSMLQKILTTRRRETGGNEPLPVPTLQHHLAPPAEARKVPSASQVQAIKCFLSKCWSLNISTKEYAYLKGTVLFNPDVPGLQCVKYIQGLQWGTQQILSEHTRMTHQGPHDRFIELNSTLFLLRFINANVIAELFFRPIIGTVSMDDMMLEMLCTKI
ssDAF-12 act: S. stercoralis DAF-12 nuclear receptor activators, primary screen, cell-based, luminescence, HEK293, GRIP1 co-expression, lit1-tk-luc; activation, % at 6.8 µM; 1% of 370,000 active; Nuclear hormone receptor DAF-12 (Strongyloides stercoralis); AID 652126, 2013; HEK293 ssDAF-12/GRIP1 lit1-tk-luc reporter; % of 3 µM dafachronic acid response;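 active means activation above the mean over all tested compounds plus 3 SD, cut at about 0.9% in these data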;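 further: 0% = DMSO-only wells and 100% = 3 µM delta7-dafachronic acid wells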
DAX1 inh-2: DAX1 (NR0B1) inhibitors on StAR promoter, primary screen, cell-based, luminescence, SF-1 (NR5A1), full-length DAX-1; HEK293T StAR-luciferase reporter, SF-1/DAX-1 repression relief; inhibition, % at 6.8 µM; 1.1% of 370,000 active; AID 652010, 2013;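 active means inhibition above the mean over all tested compounds plus 3 SD, cut at about 3.6% in these data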;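 further: 0% = DAX-1 cells with DMSO and 100% = cells lacking DAX-1 with DMSO; higher inhibition means more luminescence from relief of DAX-1 repression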
Numbers without * were called inactive; / = not tested or not shown. Sampled rows, rich in hits. Any-hit rate of the full collection: about 4.1%.

SMILES	hcDAF-12 act	hgDAF-12 ag	DAX1 inh-1	ssDAF-12 act	DAX1 inh-2
Oc1ccc2[nH]cc(CCc3ccccc3)c2c1-c1ccccc1	-0.9	-2.5	/	-1.3	-0.8
CC(C)C[C@H]1CN(CCCC[C@H]2CNC(=O)C(=O)N2CCC2CCCCC2)C(=O)C(=O)N1CCC1CCCCC1	0.9	0.8	/	-0.5	0.2
CCN(CC)CCN1C(=O)C(=O)/C(=C(/O)c2ccc(F)cc2)C1c1cccnc1 (stereo unspecified)	-1.2	-0.4	5.0*	-1.0	0.0
CN(C)C(CNC(=O)CCCc1c[nH]c2ccccc12)c1ccco1 (stereo unspecified)	-2.2	1.1	5.8*	-1.8	0.1
O=C(/C=C/c1ccc(-c2ccccc2[N+](=O)[O-])o1)c1ccccc1	2.2	0.6	0.8	0.2	-0.4
COc1cc(-c2cnc3c(NC=O)cc(-c4ccccc4)cn23)cc(OC)c1OC	-2.9	-2.9	/	-1.8	4.2*
COC(=O)c1cc(S(=O)(=O)N2CCCN(C(C)=O)CC2)cn1C	0.0	0.8	/	-1.5	-1.0
C[N+]1(C)CC2=Cc3ccccc3CC2C1 (stereo unspecified)	-1.3	-0.9	4.8*	-1.6	0.5
O=C(NCc1ccco1)c1ccc2c(=O)n(-c3ccccc3)c(=S)[nH]c2c1	-0.4	-1.1	4.9*	-0.9	-0.8
CC(C)N1CCc2c(sc(NC(=S)NC(=O)c3ccccc3)c2C#N)C1	8.3*	4.5	2.5	-1.5	0.6
CCOc1ccc(-c2csc(NC(=O)CSC3=NC(=O)CN3C(C)=O)n2)c2ccccc12	-1.1	11.2*	0.6	-0.8	-0.7
O=C(O)CCCC(=O)Nc1nc2n(n1)C(c1ccc(F)cc1)CC(c1ccc(Cl)cc1)N2 (stereo unspecified)	-0.9	1.9	0.7	1.8*	0.5
Cn1c(CNC(=O)CNS(=O)(=O)c2ccccc2)cc(=O)n(C)c1=O	1.4	0.7	0.7	-1.5	3.8*
Cc1cc2c(=O)n(C)c(SCC(=O)Nc3ccccc3)nc2s1	0.8	-4.2	4.8*	-1.0	-0.2
COc1ccccc1C(=O)Nc1cc(-c2ccc(C)cc2)no1	4.4	11.7*	-0.3	1.0*	0.4
CCOC(=O)[C@@]12CCCC=C1N(CCc1ccc(Cl)cc1)C(=O)[C@H]2CC(=O)N1CCCC1	-4.2	-6.2	/	-2.1	-4.2
Nc1cc(=O)n(Cc2ccccc2)c(N)c1C(=O)NCc1ccccc1	1.9	2.5	/	0.0	-0.9
O=C(c1cc2ccccc2oc1=O)N(Cc1ccccc1F)C1CCS(=O)(=O)C1 (stereo unspecified)	5.8*	4.9	0.8	-0.7	2.2
COP(=O)(O)C(Cc1ccccc1)NC(=O)OCc1ccccc1 (stereo unspecified)	-1.5	4.7	/	-0.5	0.7
O=C1CSc2ccc(C(=O)N3CCCC(C(=O)N4CCCN(Cc5ccccc5)CC4)C3)cc2N1 (stereo unspecified)	-0.8	-3.9	/	-1.0	-0.8
COc1ccc(-n2c(COc3ccc(Cl)cc3)nnc2SCC(=O)Nc2ccc3c(c2)OCO3)cc1	-3.0	3.5	/	-1.7	0.3
Cc1c(NC(=O)C2CCCN(S(=O)(=O)c3ccc(Br)s3)C2)c(=O)n(-c2ccccc2)n1C (stereo unspecified)	-2.1	-1.6	/	-0.9	-1.0
CC(C)CNC(=O)OCc1cn(Cc2cc(F)ccc2F)nn1	-0.7	2.0	/	-0.4	-0.4
COc1cc(NC(=O)NC2CCCCN(Cc3ccc(Cl)cc3)C2=O)cc(OC)c1 (stereo unspecified)	-3.5	-2.9	/	-1.0	-1.4
Cc1cn(CCC(=O)Nc2ccccc2N2CCOCC2)c2ccccc12	6.0*	6.0	6.8*	-0.5	0.5
O=C(Cc1ccccc1)NCc1ccc2c(c1)OCO2	0.8	6.2	0.4	-0.7	0.5
Nc1c(Cl)cc(C2=NCCn3nc4cc([N+](=O)[O-])ccc4c32)cc1Cl	5.8*	-0.5	0.8	0.1	-0.4
Nc1cccc2c1C(=O)N(c1ccccc1)C2=O	0.8	4.4	3.2	-0.8	-0.2
CCOC(=O)C1CCCCN1C(=O)c1oc2c(Cl)cc(C)cc2c1C (stereo unspecified)	-1.2	3.1	-0.6	-0.9	-0.6
CC(=O)N1[C@@H](CO)[C@@H](c2ccc(-c3cccc(F)c3)cc2)[C@@H]1CNCC1CCC1	-0.1	-0.3	/	-0.5	0.5
